Data reported in the supplement of paper PMC13380429.

Key:
[1] = test system: Vero E6 infected with SARS-CoV-2; test: morphology score (similarity to uninfected cells); higher = more like uninfected cells; settings: 24 h
[2] = test system: Vero E6 infected with SARS-CoV-2; test: SARS-CoV-2 infection rate relative to infected DMSO; higher = more infection, active = 60 or less; settings: 24 h

| Compound | morphology score [1] | SARS-CoV-2 infection rate [2] |
| --- | --- | --- |
| CC(=O)NCCC(=O)N[C@@H](Cc1c[nH]cn1)C(=O)O [N-acetylcarnosine] (10 µM) | -0.122 | 116% (inactive) |
| CC(C)(C)C(=O)NCCCC(=O)O [pivagabine] (10 µM) | 0.0513 | 105% (inactive) |
| CC(=O)N[C@@H](Cc1ccc(O)cc1)C(=O)O [N-acetyl-tyrosine] (10 µM) | -0.058 | 114% (inactive) |
| FC(F)c1nc2ccccc2n1-c1nc(N2CCOCC2)nc(N2CCOCC2)n1 (10 µM) | -0.0463 | 108% (inactive) |
| CCOC(=O)[C@H](CCc1ccccc1)N[C@@H](C)C(=O)N(CC(=O)O)C1Cc2ccccc2C1 [delapril] (10 µM) | -0.0271 | 108% (inactive) |
| CCn1c2ccccc2c2cc(CNCc3ccccc3OC)ccc21 (10 µM) | 0.26 | 87% (inactive) |
| C/C=C1\NC(=O)[C@H]2CSSCC/C=C/[C@H](CC(=O)N[C@H](C(C)C)C(=O)N2)OC(=O)[C@H](C(C)C)NC1=O [romidepsin] (10 µM) | -0.211 | 114% (inactive) |
| COC(=O)C1=C(C#N)NC(C)=C(C(=O)OC(C)C)C1c1cccc([N+](=O)[O-])c1 (stereo not drawn) [nilvadipine] (10 µM) | -0.0761 | 106% (inactive) |
| CC(O)c1cc(C(=O)N[C@@H](C)Cn2ccc(-c3ccc(C#N)c(Cl)c3)n2)n[nH]1 (stereo partly drawn) (10 µM) | 0.201 | 106% (inactive) |
| CNc1ncnc2c1ncn2[C@@H]1O[C@H](CO)[C@@H](O)[C@H]1O [N6-methyladenosine] (10 µM) | -0.0577 | 100% (inactive) |
| OC[C@H]1O[C@H](O[C@H]2O[C@H](CO)[C@@H](O)[C@H](O)[C@H]2O)[C@H](O)[C@@H](O)[C@@H]1O [cabaletta] (10 µM) | -0.0856 | 104% (inactive) |
| CC(=O)OCC1=C(C(=O)O)N2C(=O)[C@@H](NC(=O)CCCC(N)C(=O)O)C2SC1 (stereo partly drawn) [cephalosporin-c-zn] (10 µM) | 0.00489 | 97% (inactive) |
| N=C(N)c1cc2ccc(OC(=O)c3cccs3)cc2s1 (10 µM) | 0.578 | 76% (inactive) |
| CCOC(=O)N1c2ccc(C(F)(F)F)cc2[C@@H](N(Cc2cc(C(F)(F)F)cc(C(F)(F)F)c2)C(=O)OC)C[C@H]1CC (10 µM) | 0.259 | 93% (inactive) |
| CCOC(=O)c1c(O)nc2cccc3c2c1-c1ccccc1C3=O (10 µM) | -0.157 | 117% (inactive) |
| CC1(C)S[C@@H]2[C@H](NC(=O)[C@H](C(=O)O)c3ccsc3)C(=O)N2[C@H]1C(=O)O [ticarcillin] (10 µM) | -0.0272 | 97.5% (inactive) |
| CC(C)(Cc1ccc2ccccc2c1)NC[C@@H](O)COc1cccc(Cl)c1C#N (10 µM) | 0.703 | 9.5% (active) |
| CCc1ccccc1OC[C@@H](O)CN[C@H]1CCCc2ccccc21 (10 µM) | 0.0335 | 93% (inactive) |
| CN1C2CCC1CC(OC(c1ccccc1)c1ccc(Cl)cc1)C2 (stereo not drawn) (0.833333 µM) | 0.251 | 98.5% (inactive) |
| C[C@@H](NCc1cc(Br)cc2nc(O)c(O)nc12)P(=O)(O)O (10 µM) | 0.0389 | 101% (inactive) |
| CCN(CC)CCNC(=O)c1cc(S(C)(=O)=O)ccc1OC [tiapride] (10 µM) | 0.0888 | 98% (inactive) |
| C=C[C@]1(C)C[C@@H](OC(=O)CSC(C)(C)CNC(=O)[C@H](N)C(C)C)[C@]2(C)[C@H](C)CC[C@]3(CCC(=O)[C@H]32)[C@@H](C)[C@@H]1O [valnemulin] (10 µM) | 0.0538 | 116% (inactive) |
| COC(=O)C1=C(C)NC(C)=C(C(=O)OCCCN2CCC(c3ccccc3)(c3ccccc3)CC2)[C@@H]1c1cccc([N+](=O)[O-])c1 [dexniguldipine] (0.833333 µM) | 0.134 | 97.5% (inactive) |
| CN1CCN(c2c(F)cc3c(=O)c(C(=O)O)cn(CCF)c3c2F)CC1 [fleroxacin] (10 µM) | -0.043 | 115% (inactive) |
| Cc1ccc2c(c1)[C@]13CCCC[C@@H]1[C@H](C2)N(C)CC3 [dimemorfan] (10 µM) | 0.368 | 92.5% (inactive) |
| COc1cc2c(cc1OC)C1CC(=O)C(CC(C)C)CN1CC2 (stereo not drawn) [tetrabenazine] (10 µM) | 0.159 | 102% (inactive) |
| O=C(O)C(Cl)Cl [dichloroacetate] (10 µM) | 0.236 | 88.5% (inactive) |
| O=c1c2ccccc2nc2n1CCc1c-2[nH]c2ccccc12 [rutaecarpine] (10 µM) | 0.246 | 105% (inactive) |
| O=C(NC(=O)c1c(F)cccc1Cl)NC1c2ccccc2-c2ccccc21 (10 µM) | 0.143 | 102% (inactive) |
